Test results from PubChem BioAssay (NCI).
This is part of a sample that, as a whole, favours compounds with a hit. Of some 79,000 tested, about 15% had one in any assay. Activity calls are given as the source filed them. Rule as the data show it: active = growth inhibition above about 70%; inactive = the rest.

Columns and labels:
[1] = NCI Yeast Anticancer Drug Screen. Data for the rad52 strain (AID 147);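 also: 0% = growth of vehicle-treated control cultures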; details: S. cerevisiae rad52 mutant growth inhibition, hits give high values
Method in brief: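 Screen used a yeast mutant impaired in DNA repair. After compound exposure, growth was measured. Values reflect inhibition compared with vehicle-treated cells.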

[2] = NCI Yeast Anticancer Drug Screen. Data for the wt1 strain (AID 149);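 also: 0% = growth of vehicle-treated wt1 cultures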; details: S. cerevisiae wt1 strain (SPY 50644) growth inhibition, hits give high values
Method in brief: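 Yeast wt1 strain exposed to compounds; growth inhibition measured relative to vehicle-treated controls.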

[3] = NCI Yeast Anticancer Drug Screen. Data for the rad50EPP+ strain (AID 151);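 also: 0% = growth of vehicle-treated control cultures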; details: S. cerevisiae rad50 mutant strain, hits give high values
Method in brief: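 Exposing the rad50EPP+ strain to each compound, growth was compared with vehicle-only cultures to give inhibition.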

[4] = NCI Yeast Anticancer Drug Screen. Data for the mgt1 strain (AID 153); details: S. cerevisiae mgt1 mutant growth inhibition, hits give high values
Method in brief: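 Genetically defined yeast (mgt1) treated with compound; inhibition of growth expressed against vehicle-treated controls.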

[5] = NCI Yeast Anticancer Drug Screen. Data for the rad50 strain (AID 155);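 also: 0% = growth of vehicle-only cultures of the same strain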; details: S. cerevisiae rad50 strain growth inhibition, hits give high values
Method in brief: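 Yeast carrying a defined DNA repair defect were exposed to test compounds, and growth was compared with vehicle-treated controls to give percent inhibition.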

[6] = NCI Yeast Anticancer Drug Screen. Data for the mec2-1 strain (AID 157); details: S. cerevisiae mec2-1 strain, hits give high values
Method in brief: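 Readout is yeast growth inhibition, normalised to vehicle-treated controls, in the mec2-1 strain exposed to compound.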

[7] = NCI Yeast Anticancer Drug Screen. Data for the rad14 strain (AID 159);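 also: 0% = growth of vehicle-treated control cultures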; details: S. cerevisiae rad14 strain growth inhibition, hits give high values
Method in brief: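 Yeast cells carrying a defined DNA-repair defect were exposed to compounds, and growth inhibition was calculated relative to vehicle-treated control cultures.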

[8] = NCI Yeast Anticancer Drug Screen. Data for the sgs1 mgt1 strain (AID 161);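 also: 0% = growth of cultures given vehicle only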; details: S. cerevisiae sgs1 mgt1 strain, hits give high values
Method in brief: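 Yeast cells carrying a defined DNA-repair defect were exposed to test compounds. Growth inhibition was measured relative to vehicle-treated controls.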

[9] = NCI Yeast Anticancer Drug Screen. Data for the CLN2oe strain (AID 163);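 also: 0% = growth of vehicle-only control cultures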; details: S. cerevisiae CLN2oe strain, hits give high values
Method in brief: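 Values reflect how much compound exposure reduced yeast growth, referenced to vehicle-exposed cells. Assay organism is a strain with a defined genetic change affecting cell-cycle control.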

[10] = NCI Yeast Anticancer Drug Screen. Data for the cln2 rad14 strain (AID 165);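 also: 0% = growth equal to vehicle treated cultures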; details: S. cerevisiae cln2 rad14 strain, hits give high values
Method in brief: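 Relative to vehicle controls, growth inhibition of compound-treated cln2 rad14 yeast was recorded.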

[11] = NCI Yeast Anticancer Drug Screen. Data for the bub3 strain (AID 167); details: S. cerevisiae bub3 mutant strain, hits give high values
Method in brief: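 Compounds were applied to a genetically altered yeast strain carrying a cell-cycle control defect. Growth inhibition was scored against vehicle-treated controls.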

[12] = NCI Yeast Anticancer Drug Screen. Data for the wt2 strain (AID 169);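 also: 0% = growth of vehicle-treated yeast cultures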; details: S. cerevisiae wt2 strain growth inhibition, hits give high values
Method in brief: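 Values express reduction in yeast growth under compound treatment, referenced to vehicle-treated cells.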

[13] = NCI Yeast Anticancer Drug Screen. Data for the mlh1 strain (AID 171);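 also: 0% = growth of vehicle-treated control cultures of the same strain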; details: S. cerevisiae mlh1 strain growth inhibition, hits give high values
Method in brief: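 Steps: expose the defined-mutant yeast strain to compound; expose a parallel culture to vehicle; measure growth; express compound effect as inhibition relative to the vehicle culture.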

[14] = NCI Yeast Anticancer Drug Screen. Data for the sgs1 strain (AID 173);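 also: 0% = growth of vehicle-only control cultures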; details: S. cerevisiae sgs1 mutant, hits give high values
Method in brief: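 Treat defined-mutant yeast with compound; measure growth; calculate inhibition relative to vehicle-treated cells.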

[15] = NCI Yeast Anticancer Drug Screen. Data for the mlh1 rad18 strain (AID 175); details: S. cerevisiae mlh1 rad18 strain growth inhibition, hits give high values
Method in brief: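 Test agents were incubated with a yeast strain of defined genotype (DNA damage repair defect). Inhibition of growth was derived by comparison with vehicle-exposed cultures.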

[16] = NCI Yeast Anticancer Drug Screen. Data for the rad18 strain (AID 177); details: S. cerevisiae rad18 mutant growth inhibition, hits give high values
Method in brief: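 A genetically defined yeast mutant impaired in DNA damage repair was treated with test compounds, then its growth was measured against cultures receiving vehicle alone.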

[17] = at 5.0 µM (retest, dose inferred, filed as 0.5)
[18] = at 50.0 µM (retest, dose inferred, filed as 5.0)

Measured: growth inhibition

CC1OC(O[C@H]2/C=C/C=C/C=C/C=C/C=C/C=C/C=C/[C@H](C)[C@@H](O)[C@@H](C)[C@H](C)OC(=O)C[C@H](O)C[C@H](O)CC[C@@H](O)[C@H](O)C[C@H](O)C[C@]3(O)C[C@H](O)[C@@H](C(=O)O)[C@H](C2)O3)C(O)C(N)C1O (stereo partly drawn)
inactive: [1]; at 1.2 µM 2% | [1]; at 3.7 µM 45% | [2]; at 1.2 µM 2% | [2]; at 3.7 µM 13% | [3]; at 1.2 µM 25% | [4]; at 1.2 µM 17% | [4]; at 3.7 µM 57% | [5]; at 1.2 µM 19% | [5]; at 3.7 µM 61% | [5]; [17] 18% | [6]; at 1.2 µM -2% | [6]; at 3.7 µM 28% | [6]; [17] 32% | [7]; at 1.2 µM 2% | [7]; at 3.7 µM 23% | [8]; [17] 25% | [9]; at 1.2 µM 2% | [9]; at 3.7 µM 23% | [10]; [17] 50% | [11]; at 1.2 µM -19% | [11]; at 3.7 µM 19% | [11]; [17] 14% | [12]; at 1.2 µM -65% | [12]; at 3.7 µM -3% | [13]; at 1.2 µM 7% | [14]; at 1.2 µM 10% | [14]; at 3.7 µM 50% | [15]; [17] 47% | [16]; at 1.2 µM -20% | [16]; at 3.7 µM 35%
active: [1]; at 11.0 µM 98% | [1]; at 33.0 µM 98% | [1]; at 100.0 µM 98% | [2]; at 11.0 µM 98% | [2]; at 33.0 µM 98% | [2]; at 100.0 µM 98% | [3]; at 3.7 µM 97% | [3]; at 11.0 µM 99% | [3]; at 33.0 µM 99% | [3]; at 100.0 µM 98% | [4]; at 11.0 µM 98% | [4]; at 33.0 µM 99% | [4]; at 100.0 µM 98% | [5]; at 11.0 µM 98% | [5]; at 33.0 µM 98% | [5]; [18] 99% | [5]; at 50.0 µM 99.1% | [5]; at 100.0 µM 97% | [6]; at 11.0 µM 98% | [6]; at 33.0 µM 98% | [6]; [18] 99% | [6]; at 50.0 µM 99.4% | [6]; at 100.0 µM 98% | [7]; at 11.0 µM 95% | [7]; at 33.0 µM 97% | [7]; at 100.0 µM 98% | [8]; [18] 99% | [8]; at 50.0 µM 99.2% | [9]; at 11.0 µM 98% | [9]; at 33.0 µM 98% | [9]; at 100.0 µM 98% | [10]; [18] 99% | [10]; at 50.0 µM 99.1% | [11]; at 11.0 µM 98% | [11]; at 33.0 µM 98% | [11]; [18] 99% | [11]; at 50.0 µM 98.8% | [11]; at 100.0 µM 98% | [12]; at 11.0 µM 96% | [12]; at 33.0 µM 98% | [12]; at 100.0 µM 98% | [13]; at 3.7 µM 78% | [13]; at 11.0 µM 98% | [13]; at 33.0 µM 98% | [13]; at 100.0 µM 98% | [14]; at 11.0 µM 99% | [14]; at 33.0 µM 99% | [14]; at 100.0 µM 99% | [15]; [18] 99% | [15]; at 50.0 µM 98.7% | [16]; at 11.0 µM 97% | [16]; at 33.0 µM 98% | [16]; at 100.0 µM 97%
